About 13,000 (27%) of roughly 48,000 compounds showed an effect of 50% or more. Some of the results follow.

For the assay, the system named is Wolbachia pipientis. Nature of the assay: Anti-Wolbachia Cell-Based Screen. It counts as functional. Also on record: scale not given: in the data most compounds retested in dose-response had high values. The note with it: 5 µM.
`CCc1ncc(-c2nccn2-c2cccc(CC(=O)O)c2)cn1`: the “Percent Effect” value is listed as -3.277%. With `CS(=O)(=O)NCc1cc2n(n1)CCCN(Cc1cc3ccccc3o1)C2` the figure was 0.8182%; with `CC(C)(C)c1ncc2c(n1)CN(C(=O)c1ccc(C#N)nc1)C2`, -2.492%; with `CSCCc1ccc(NC(=O)NC(C)Cn2cncn2)cc1` (centres undefined), -13.08%. As for `CS(=O)(=O)N1CCC2(CCN(C(=O)c3cccs3)CC2)CC1`, the “Percent Effect” value worked out at 95.21%. With `Nc1ccc(CC2CCCN(Cc3c[nH]cn3)C2)nn1` (centres undefined) the figure was 105.7%; with `CCc1ccsc1C(=O)N1CCN(CCN2C(=O)CCC2=O)CC1`, 117.8%; with `Cc1ccsc1C(=O)Nc1ccc(N2CCC(O)CC2)c(C#N)c1`, -13.01%. With `COC(=O)CC1CCN(C(=O)c2ccc(C)cc2)CC1` the figure was 100%.

As for `COCCSc1ccc(-n2cccn2)nn1`, the “Percent Effect” value was 0.3938%. The value for `Cc1cc(CC(C)NC(=O)Cc2cc(F)ccc2C)[nH]n1` (centres undefined) was -12.96%.

Take `CCS(=O)(=O)N1CC[C@H]2O[C@@H](c3nnc(C)o3)CC[C@H]21`: the “Percent Effect” value is reported as -3.387%.

As to `CCOC(=O)CCNC(=O)N1CCCC(CNC(=O)c2ccco2)C1` (centres undefined), the “Percent Effect” value is listed as 4.582%.

As to `CN1C(=O)CO[C@H](c2ccc(NC(=O)Nc3ccccc3)cc2)[C@H]1CO`, the “Percent Effect” value is on record as -13.1%. The value for `c1ccc(-c2nc(CCNCc3ccncc3)co2)cc1` was 91.06%. The value for `COCc1cn(C2CCN(CCC(C)c3ccccc3)CC2)nn1` (centres undefined) was 99.11%; that for `CCc1nnc(Nc2cc(C)nc(C3CCN(c4cnccn4)C3)n2)s1` (centres undefined) was 134.1%.

For the compound `Cc1cc(CN(C)C(=O)NC2CCS(=O)(=O)C2)no1` (centres undefined), the “Percent Effect” value is 4.321%. `COc1ccc(-c2nc(C3(NC(=O)OC(C)(C)C)CCC3)no2)cn1`: the “Percent Effect” value amounted to 3.682%.

`CN(C)C(=O)N1CC[C@@H](O)[C@@H]1Cc1cnn(C)c1`: the “Percent Effect” value is 3.844%. Consider `COc1cccc2c1OCC(C(=O)N(Cc1ccncc1)CC(C)C)C2` (centres undefined), for which the “Percent Effect” value turned out to be -1.678%. The value for `CN(C)CCn1c([C@@H]2CCCO2)cc2cccnc21.Cl` was 90.46%; that for `Cc1ccc2c(n1)N(CC1CC1)CCN(C(=O)NC1CC1)C2.O=C(O)C(F)(F)F` was -6.473%. The value for `Cn1ccnc1CN1CCN(c2ccc(C#N)cc2F)CC1` was 2.933%.

As for `COc1ccc(Oc2cccc(C#N)n2)cc1CN1CCCC1`, the “Percent Effect” value is on record as -5.576%.

As to `CCn1cnnc1CNC(=O)N1CCN(CC(C)C)CC1`, the “Percent Effect” value worked out at 151.2%. The value for `O=C(Nc1ccccc1-c1ccccc1)N1C[C@@H]2CNC[C@]2(C(=O)O)C1` was -1.582%. Take `Cc1noc2nc(C3CCN(CC4CCCCC4)CC3)cc(C(F)F)c12.Cl`: the “Percent Effect” value is reported as 130.1%. The value for `COc1c(F)cc(CN2CCC3(CC2)CN(C)C(=O)O3)cc1Cl` was -3.055%. The value for `CCn1nc(CC(C)C)cc1C(=O)NCCn1cccc1` was -13.46%; that for `CC(C)NC[C@H]1COCc2nc3cccnc3n21` was -0.2965%; that for `COCCN1CCN(C(=O)C(c2cccc(F)c2)N(C)C)CC1` (centres undefined) was -2.953%.

Take `Cc1ccc(N2CC[C@H]3O[C@@H](C(=O)NCc4ccco4)CC[C@H]32)nn1.O=C(O)C(F)(F)F`: the “Percent Effect” value is reported as 17.63%. For the compound `CCOCCNC(=O)Cc1cccc(I)c1`, the “Percent Effect” value came out at 3.378%. Consider `O=C(O)C(F)(F)F.O=C(c1cscn1)N1CCC2(CCN(Cc3nccs3)CC2)C1`, for which the “Percent Effect” value is reported as 11.65%. The value for `C=C(C)COc1ccccc1C(=O)NCCc1nncn1C` was -0.8083%; that for `O=C(O)C(F)(F)F.O=C(O)C(F)(F)F.c1cncc(COCc2nnc3n2CCN(Cc2ccsc2)C3)c1` was -0.7002%; that for `O=C(CS(=O)(=O)c1ccc(Cl)cc1)NC1CCCc2ccccc21` (centres undefined) was 1.396%. For the compound `CC(C)(C)N1CC(C(=O)N2CCN(CCc3ccccc3)CC2)CC1=O` (centres undefined), the “Percent Effect” value is reported as 4.322%.

For the compound `O=c1c(CN2CCOCC2)coc(O)c1CN1CCOCC1`, the “Percent Effect” value was 110.9%.

For the compound `CCN(CC)C1CCN(C(=O)NCc2nncn2CC)CC1`, the “Percent Effect” value is recorded as 7.856%. In the case of `O=C(CCN1CCC(C(=O)c2cc(F)ccc2F)CC1)NC1CCCC1`, the “Percent Effect” value was found to be -34%.

Take `Cn1cc(S(=O)(=O)NCC2CCN(C(=O)c3ccoc3)CC2)cn1`: the “Percent Effect” value was -16.26%. The value for `CC(=O)N1CCCCC1c1nc(C)cc(-c2ccccc2C(=O)O)n1` (centres undefined) was 100.6%; that for `COCCNC(=O)c1cccnc1Oc1ccc(Cl)cc1` was 115.3%; that for `Cn1cc(CN2CCc3nc4sccc4c(=O)n3CC2)cn1` was 107.2%. On to `F[C@@H]1CN(Cc2ccccc2)C[C@@H]1OCc1nc2ccccc2[nH]1`, for which the “Percent Effect” value is on record as -3.249%. The value for `CCc1ccc(O)c(C(=O)NC2CCN(C(=O)OC)CC2)c1` was 2.941%.

On to `COc1ccc(-c2cc(-c3nc(CN4CCN(C)CC4)no3)[nH]n2)cc1`, for which the “Percent Effect” value is -0.5802%.

The values are drawn from ChEMBL document CHEMBL3988442, “University of Dundee, Small-Polar-MMV Screening Library” (2021).
